# Assay results published in PubChem BioAssay (NCATS).
# Records with an inconclusive call do not appear. Unmarked numbers belong to inactive results. The call rests on the fitted dose curve; in most records, active means well fitted cell-killing curve with a large enough effect; inconclusive means small, poorly fitted or top-dose-only effect; inactive means flat fitted curve, though single readings scatter.
# Assay: qHTS of pediatric cancer cell lines to identify multiple opportunities for drug repurposing: Primary screen for control Hh wild type fibroblast cells (AID 1347106);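 further: a drop in luminescence marks cytotoxicity and a rise apparent proliferation; nearly all actives have a fitted effect of over 55% in size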
# Conditions: Hh wild-type fibroblast viability, CellTiter-Glo luminescence, 48 h; series mostly up to 46 µM; activity change, negative = cytotoxic: at the top concentration
# In short: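 Cells (500-1,000/well) in growth media were settled 5 h at 37 degrees C, then given compounds for 48 h. Viability was read as CellTiter-Glo luminescence. Primary runs used MIPE at 11 points (0.78 nM-46 µM) and NPC at 8 points (0.59 nM-46 µM); follow-ups used 11 points.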
# On the % scale 0 is the no-effect control and ±100 the full control effect.
row,Structure (SMILES),"activity change, negative = cytotoxic"
1,Cc1onc(-c2c(Cl)cccc2Cl)c1C(=O)Cl,4.78%
2,CCOC(=O)Oc1ccc(CCNC(=O)[C@H](CCSC)NC(C)=O)cc1OC(=O)OCC,0.226%
3,O=[N+]([O-])c1nccn1CO[C@@H](CO)[C@H](O)CO,-3.34%
4,NS(=O)(=O)c1ccc(N2CCCCS2(=O)=O)cc1,7.06%
5,O=C(O)CCC(=O)OC[C@@H](NC(=O)C(Cl)Cl)[C@H](O)c1ccc([N+](=O)[O-])cc1,-4.81%
6,CC(=O)c1ccc(O)c(C(N)=O)c1,6.14%
7,O=C1c2ccccc2CCc2ccccc21,11.9%
8,CCOC(=O)c1ccc(NC(=O)CN2CCCCC2)cc1,9.49%
9,Cc1c(F)cc2c(=O)c(C(=O)O)cn3c2c1CCC3C (configuration not stated),1.17%
10,CC(C)(C)NCC(O)COc1ccccc1OCC1CCCO1 (configuration not stated),13.4%
11,Cc1ccc(O)cc1,2.71%
12,CCCCC(CC)CNC(=O)CC(C)OC(=O)CCC(=O)O (configuration not stated),0.488%
13,CCN(CC)CC(=O)OCC(=O)[C@@]1(O)CC[C@H]2[C@@H]3CCC4=CC(=O)CC[C@]4(C)[C@H]3[C@@H](O)C[C@@]21C,5.47%
14,OCCCc1ccccc1,4.17%
15,O=C(CCCCC(=O)Nc1c(I)cc(I)c(C(=O)O)c1I)Nc1c(I)cc(I)c(C(=O)O)c1I,6.79%
16,Cc1cccc(OCC(O)CNC(C)(C)C)c1C (configuration not stated),-4.66%
17,Cc1ccc(C(=O)C(=O)O)cc1C,-2.66%
18,CC(=O)Nc1c(I)c(NC(C)=O)c(I)c(C(=O)O)c1I,11%
19,CC(C)(Oc1ccc(Cl)cc1)C(=O)OCCCOC(=O)C(C)(C)Oc1ccc(Cl)cc1,2.95%

row,Structure (SMILES),"activity change, negative = cytotoxic"
1,O=C(CO)[C@@H](O)[C@H](O)[C@@H](O)CO,-3.81%
2,CCOC(=O)O[C@]1(C(=O)OCCl)CC[C@H]2[C@@H]3CCC4=CC(=O)C=C[C@]4(C)[C@H]3[C@@H](O)C[C@@]21C,-0.167%
3,C[C@H]1C[C@H](O)c2ccsc2S1(=O)=O,16.3%
4,CCN(CC)CC(=O)Oc1ccc(NC(C)=O)cc1,8.42%
5,COC(=O)c1cc(Cl)c(NC(C)=O)cc1OC,4.47%
6,C[N+]1(C)CCC(OC(=O)C(O)(c2ccccc2)C2CCCC2)C1 (configuration not stated),4.54%
7,CCOC(=O)C(O)c1ccccc1 (configuration not stated),7.3%
8,CCN1CCCC1CN (configuration not stated),-8.91%
9,Cc1cc2nc3ccc(=[N+](C)C)cc-3sc2cc1N,-26.4%
10,CCOC(=O)OCC/C(SC(=O)OCC)=C(\C)N(C=O)Cc1cnc(C)nc1N,1.23%
11,CCN(CC)CCN,-3.94%
12,CC(C)(C)c1nnc(NS(=O)(=O)c2ccccc2)s1,5.07%
13,Oc1ccccc1-c1nnco1,10.3%
14,CN=C(N)NC(=O)Nc1c(C)cccc1C,4.3%
15,Cc1cc(=O)oc2cc(O[C@@H]3SC[C@@H](O)[C@H](O)[C@H]3O)ccc12,10.9%
16,CN1C(=O)c2ccccc2C1=O,4.84% [at 92.7 µM]
17,CCN1CCN(C(=O)N[C@@H](C(=O)N[C@@H]2C(=O)N3[C@@H]2SC(C)(C)[C@H]3C(=O)O)c2ccccc2)C(=O)C1=O,11.5%
18,O=C(C1CCCCC1)N1CC(=O)N2CCCc3ccccc3C2C1 (configuration not stated),3.13%
